In the OligoGym collection:

The sequences below were run against CRYGS (assay: pooled miR-30 sensor sort-seq; sequence = guide strand). Conditions: shRNA.
Also: reference of the scale not given here.

Row | Sequence | sensor-assay potency score (higher = more potent)
1 | TATACTGGCCTCCACTAGGCAG | -0.983
2 | TATGTGTGGAAATCTGCACAGT | -0.978
3 | AAGATCTGAATCTTATACTGGC | 0.642
4 | TTCATAGAAAGTAATCTTGGTT | -0.0295
5 | TACAGGAGTGGATCTCTCGCAT | -0.237
6 | TTCGGTGGTTTCATACATCTGA | 0.37
7 | TAATGGAGTTGCAGCGACTTAG | -1.4
8 | TCGCATGTGAAATTGCTCCATG | -0.662
9 | TTTCTCAAAGATCTGAATCTTA | 0.174
10 | TTAATGGAGTTGCAGCGACTTA | -1.8
11 | TGAAATTGCTCCATGATGGAAG | -0.169
12 | TGATGGAAGGGCAATCTTCGGT | -1.06
13 | TCCACTTTAATGGAGTTGCAGC | -1.52
14 | TGGAGTTGCAGCGACTTAGGTA | -0.835
15 | TTTCATACATCTGACCACTAAA | -1.27
16 | TCGGTGGTTTCATACATCTGAC | -1.43
